According to PMC4336329 (PLoS ONE, 2015):
The whole screen tested about 310,000 compounds, of which about 14,000 (4.5%) showed an effect of 50% or more. The effect is printed as a negative number. Only a selection was taken, and strong results are over-represented in it overall.

target: human ether-à-go-go-related gene (hERG) potassium channel (human, UniProt Q12809); experiment: primary screen, population patch clamp on CHO cells stably expressing hERG; higher = less effect of the substance
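Also: peak tail current of the secondary pulse compared with the same well before compound.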

Chain of human ether-à-go-go-related gene (hERG) potassium channel (Q12809 whole entry, looked up): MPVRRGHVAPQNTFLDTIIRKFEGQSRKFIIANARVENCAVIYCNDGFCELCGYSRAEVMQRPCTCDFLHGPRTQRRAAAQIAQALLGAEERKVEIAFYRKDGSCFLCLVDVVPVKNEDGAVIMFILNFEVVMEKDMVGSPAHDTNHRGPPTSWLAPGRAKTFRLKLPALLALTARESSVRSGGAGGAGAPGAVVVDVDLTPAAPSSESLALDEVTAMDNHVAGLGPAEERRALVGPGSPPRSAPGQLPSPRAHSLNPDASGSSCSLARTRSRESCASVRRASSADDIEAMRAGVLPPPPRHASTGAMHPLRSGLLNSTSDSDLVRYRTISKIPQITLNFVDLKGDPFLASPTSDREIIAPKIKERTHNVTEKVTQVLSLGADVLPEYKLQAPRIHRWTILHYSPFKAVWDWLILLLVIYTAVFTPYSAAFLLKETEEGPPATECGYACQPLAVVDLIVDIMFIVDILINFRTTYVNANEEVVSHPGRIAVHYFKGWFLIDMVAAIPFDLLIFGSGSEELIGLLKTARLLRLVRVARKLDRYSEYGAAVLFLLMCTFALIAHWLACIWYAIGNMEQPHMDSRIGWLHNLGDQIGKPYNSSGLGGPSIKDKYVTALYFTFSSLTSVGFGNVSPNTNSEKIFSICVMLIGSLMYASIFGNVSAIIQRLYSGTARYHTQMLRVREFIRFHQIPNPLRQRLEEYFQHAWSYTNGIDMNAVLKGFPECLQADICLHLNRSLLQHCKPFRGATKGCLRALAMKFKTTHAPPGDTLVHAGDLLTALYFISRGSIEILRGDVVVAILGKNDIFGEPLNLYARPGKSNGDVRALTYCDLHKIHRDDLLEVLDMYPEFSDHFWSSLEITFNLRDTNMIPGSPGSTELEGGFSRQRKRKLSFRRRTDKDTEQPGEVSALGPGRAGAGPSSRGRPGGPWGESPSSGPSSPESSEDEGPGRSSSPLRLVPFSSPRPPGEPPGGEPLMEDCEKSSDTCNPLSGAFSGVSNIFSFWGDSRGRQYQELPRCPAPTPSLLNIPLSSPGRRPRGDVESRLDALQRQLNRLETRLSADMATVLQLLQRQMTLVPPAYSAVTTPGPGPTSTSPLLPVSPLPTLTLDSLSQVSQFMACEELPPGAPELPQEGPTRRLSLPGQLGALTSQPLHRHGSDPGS

Compound | hERG current change (%, negative = inhibition) at 10uM [%]
Cl.c1ccc(Nc2nc(NCC3CCCO3)c3ccccc3n2)cc1 (centres unmarked) | -31.2
CC(C)CC(=O)NCC(C)NC(=O)CC(C)C (centres unmarked) | 3.51
Cc1sc2ncnc(N3CCC(C(=O)N(C)CC(=O)Nc4ccccc4Br)CC3)c2c1C | -65.8
O=C(NCCN1CCCCC1)/C(=C/c1ccco1)NC(=O)c1ccccc1 | -40.6
O=C(CSc1nc2ccccc2c(=O)n1-c1ccccc1F)NC1CCS(=O)(=O)C1 (centres unmarked) | -57
Cc1cc(N2CCN(C)CC2)n2cc(-c3ccc(F)cc3)nc2n1 | -87.6
Cc1ccc(NC(=O)c2ccc(NCCCN3CCC(C)CC3)c([N+](=O)[O-])c2)cc1F.Cl | -8.31
CCOCCc1nnc(NC(=O)c2cccc(F)c2)s1 | 0.0842
CCCCn1c(CCNC(=O)CCC)nc2ccccc21 | -7.83
CCn1c(SCC(=O)N2CCN(c3ccccc3)CC2)nnc1-c1c[nH]c2ccccc12 | -53.6
CC(=O)Nc1ccc2nc(-c3ccco3)[nH]c2c1 | 7.99
CCOC(=O)c1c(NC(=O)C2CCCCC2)sc2c1CCN(CC)C2.Cl | -51.7
Cc1[nH]c2c(Cl)cccc2c(=O)c1CN1CCCC1 | -10.6
CCCCCCn1c(SCC(C)C)nc2c1c(=O)[nH]c(=O)n2C | 10.3
O=C(O)CCN=CC1=C(O)CC(c2ccccc2)CC1=O (centres unmarked) | 3.13
Cc1nnc2ccc(-c3ccc(NS(C)(=O)=O)cc3)nn12 | -16
NS(=O)(=O)c1ccc(-c2cccc(/C=C3\SC(=O)NC3=O)c2)cc1 | 7.87
COc1ccc(NC(=O)COC(=O)CCNS(=O)(=O)c2ccc(Cl)cc2)cc1 | -23.2
CCCc1ccc2oc(C(=O)N(Cc3ccncc3)CC3CCCO3)c(C)c2c1 (centres unmarked) | -71.6
CCC(=O)Nc1nnc(S(=O)(=O)N2CCCC2)s1 | 8.85
O=C(NCc1ccccn1)c1c(Cl)cccc1Cl | 2.78

Compound | hERG current change (%, negative = inhibition) at 10uM [%]
Cc1c(CN2CCC(CO)(CCOc3ccccc3)CC2)[nH]c2c(Cl)cccc12 | -60.5
COc1ccc(-c2nc(CN3CCN(c4ncnc5ccccc45)CC3)c(C)o2)c(OC)c1 | -66.8
O=C1C=C(c2cccc(CO)c2)C[C@@H](c2ccc(F)cc2)C1 | -45.3
CCOC(=O)c1[nH]c(C)c(C(=O)OCC(=O)N(CC)C2CCS(=O)(=O)C2)c1C (centres unmarked) | -8.58
COc1cccc(C(=O)N2CCOCC2)c1 | 20.2
Cl.O=C(NCCCn1ccnc1)c1ccc(S(=O)(=O)N2CCOCC2)cc1 | 8.09
CN(C)CCCOc1cccc(Cl)c1.O=C(O)C(=O)O | -19.5
Cc1cccc(N(C(=O)CNC(=O)c2ccco2)C(C(=O)NCC2CCCO2)c2ccccc2)c1 (centres unmarked) | 9.57
c1ccc(-c2csc(N3CCN(c4ccccn4)CC3)n2)cc1 | -1.09
COc1ccc(CCNC(=O)CCc2nc3ccccc3[nH]2)cc1OC | -7.59
O=C(CCCNS(=O)(=O)c1cccs1)N1CCN(c2cccc(Cl)c2)CC1 | -56.9
COc1ccc(Cn2c(-c3ccc(Br)cc3)c[n+]3ccccc23)cc1.[Br-] | -8.08
CCOC(=O)N1CCN(C(=O)c2cc3c(-c4cccc(OC)c4)nn(C)c3s2)CC1 | -35.6
CC(C)(C)c1ccc(C(=O)NNC(=O)C(=O)N2CCCCC2)cc1 | 14.3
O=C(c1ccc(Cl)cc1)C1CCCN(Cc2cccc3ncccc23)C1 (centres unmarked) | -52.1
COc1ccc2oc(C(=O)N(C)Cc3ccc4c(c3)OCCO4)c(C)c2c1 | -10.5
Cn1c(=O)c(=O)n(C)c2cc(S(=O)(=O)N3CCC(Cc4ccccc4)CC3)ccc21 | -10.9
Cc1cc(=O)n2nc(N3CCCC(C(=O)NC4CCCCC4C)C3)sc2n1 (centres unmarked) | 9.32
Cc1cc(C)c(NC(=O)CNC(=O)c2ccc(-n3cncn3)c([N+](=O)[O-])c2)c(C)c1 | -12.8
COc1nc(-c2ccccc2)ccc1-c1noc(-c2cccnc2)n1 | 5.15
CCOC(=O)C1(CCOc2ccccc2)CCN(Cc2ccc(O)c(Cl)c2)CC1 | -53

Compound | hERG current change (%, negative = inhibition) at 10uM [%]
O=C(Nc1ccc(F)cc1)c1cc(S(=O)(=O)N2CCOCC2)cs1 | -11
CN(C)S(=O)(=O)N1CCC(C(=O)O)(c2ccccc2)CC1 | 18.7
O=C(O)/C=C/C(=O)Nc1ccc(Oc2ncnc3cc(Cl)ccc23)nc1 | 18.4
CC1C(=O)CC(c2ccccc2)NC1c1ccccc1 (centres unmarked) | -7.08
CCC(=O)c1ccc(N2CCCCC2)c(F)c1 | 8.26
COc1cc(/C=N/O)ccc1OCc1ccc([N+](=O)[O-])cc1 | -23.5
O=C(CN1CCN(C(=O)c2ccccc2)CC1)Nc1ccccc1 | -20.1
Cc1ccc(NC(=O)c2cccc(N3C(=O)CCC3=O)c2)nc1 | 3.86
O=C(Cc1ccccc1)N1CCN=C1SCc1cccc([N+](=O)[O-])c1 | -22.6
OCCNc1nc(Nc2ccc(Cl)cc2)nc(N2CCCC2)n1 | -15.1
COc1ccc(NC(=O)C2C(=O)N(C)C3(C)CC2c2ccccc2O3)cc1 (centres unmarked) | -13.5
O=C(Nc1nc(-c2ccc(Cl)cc2Cl)cs1)c1ccc(OCC2CCCO2)cc1 (centres unmarked) | 6.82
Cc1nnsc1C(=O)Nc1ccccc1 | 18.2
CN1CC=C(/C=C/c2ccc(-c3ccccc3)cc2)CC1.Cl | -50.1
Oc1nc(Nc2ccc(Cl)cc2Cl)sc1/C=C1\C=Nc2ccccc21 | 9.08
Cc1cccc(CC(=O)N2CCN=C2SCc2ccc([N+](=O)[O-])cc2)c1 | -11.8
CCN(CC)c1ccc(/C=N/Nc2nc(C)cc(C)n2)c(O)c1 | -7.99
COCCN1CCN(Cc2cn[nH]c2-c2cc3ccccc3o2)CC1 | -6.62
CC(=O)Nc1ccc(CN2CCC(CO)(CCOc3ccccc3)CC2)cc1 | -69.9
O=C1CCCc2c1cc(C(=O)NCc1ccco1)c(=O)n2-c1ccc(Cl)cc1 | -69.3
C=CCn1c(SCC(=O)c2cccs2)nc2sc(C)cc2c1=O | 1.56

Compound | hERG current change (%, negative = inhibition) at 10uM [%]
Cc1ccnc(NC(=O)C2CCN(S(=O)(=O)c3ccc(Cl)c(C(F)(F)F)c3)CC2)c1 | -14.2
Cc1ccc(C)c(NC(=S)N2CCC(NC(=O)c3cccc(F)c3)CC2)c1 | 1.08
CCOc1ccccc1CN1CCN(Cc2ccc(C)o2)C(CCO)C1 (centres unmarked) | -12.9
O=C(NCc1ccc(F)cc1)c1cccnc1 | 9.37
Cc1ccc(C(=O)C(OC(=O)CNC(=O)c2ccc(Cl)cc2)c2ccccc2)cc1 (centres unmarked) | 2.15
CCC(Sc1ccc2nnc(CCNS(=O)(=O)c3ccc(OC)cc3)n2n1)C(=O)OC (centres unmarked) | -10.7
COc1ccc(C(=O)c2cn[nH]c2-c2ccc(C)cc2O)cc1 | -2.49
C=CCNC(=O)C1(c2ccccc2)CC1(Cl)Cl (centres unmarked) | -5.1
CC(=O)c1cc(C(=O)N2CCCC(C(=O)c3ccc(Cl)cc3)C2)cs1 (centres unmarked) | -31.9
O=[N+]([O-])c1cc(Br)c(O)c(/C=N/Nc2nnnn2-c2cccc3ccccc23)c1 | 0.778
CCN(CC)S(=O)(=O)c1ccc(C(=O)NC(C)(C)C)cc1 | 19.1
COc1cccc(-c2nc(NCC3CCCO3)c3ccccc3n2)c1O (centres unmarked) | -21.2
CCOCCCNC(=O)c1ccc2c(c1)ncn2-c1ccc(CC)cc1 | -43.8
O=[N+]([O-])c1ccc(-n2nncc2-c2ccc(Cl)cc2)cc1 | -72.7
Cc1ccc(OCCCN2CCCC2)c(C)c1.O=C(O)C(=O)O | -27.2
CCC(=O)Nc1sc2c(c1C(N)=O)CCC2 | -15.7
Cl.Oc1cccc(Nc2nc(NCC3CCCO3)c3ccccc3n2)c1 (centres unmarked) | -61.4
CCNC(=O)CC1C(=O)N(c2cccc(C)c2)C(=O)N1CCC(C)C (centres unmarked) | -75
NC(=O)c1c(NC(=O)CSc2nc3c(c(C(F)(F)F)n2)CCc2ccccc2-3)sc2c1CCCC2 | -1.81
Cc1oc(CC(C)C)cc1C(=O)NCCCC(=O)O | 13.6
